Experimental data from the supplement of paper PMC11732987, “Enantioselective OTUD7B fragment discovery through chemoproteomics screening and high-throughput optimisation” (Communications Chemistry, 2025).

Experiments:
Assay in all cases: log2 ratio of Biotin-Ahx-Ub-VS probe labelling (fragment/DMSO); higher = less target engagement (more negative = stronger competition), active = hit call of the paper (q ≤ 0.05, log2 ratio ≤ -1)
Conditions in all cases: compound concentration: 200 uM; treatment time: 3 h
[1] = molecular target: USP34 (UniProt Q70CQ2)
Outline: (§1)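 Fragment (200 µM) or vehicle was incubated for 3 h with triplicate HEK293T lysate samples of 495 µg, which were then treated with Biotin-Ahx-Ub-VS at 0.5 µM final for 1 h. Labelled DUBs were enriched on NeutrAvidin, digested with LysC and trypsin, and analysed by diaPASEF LC-MS/MS. Values are average log2 fragment/vehicle ratios from an unpaired t-test on global-median-normalised Spectronaut label-free quantities, using proteins with ≥2 unique peptides.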

[2] = molecular target: T1, USP36 (UniProt Q9P275)
T1 sequence (whole entry): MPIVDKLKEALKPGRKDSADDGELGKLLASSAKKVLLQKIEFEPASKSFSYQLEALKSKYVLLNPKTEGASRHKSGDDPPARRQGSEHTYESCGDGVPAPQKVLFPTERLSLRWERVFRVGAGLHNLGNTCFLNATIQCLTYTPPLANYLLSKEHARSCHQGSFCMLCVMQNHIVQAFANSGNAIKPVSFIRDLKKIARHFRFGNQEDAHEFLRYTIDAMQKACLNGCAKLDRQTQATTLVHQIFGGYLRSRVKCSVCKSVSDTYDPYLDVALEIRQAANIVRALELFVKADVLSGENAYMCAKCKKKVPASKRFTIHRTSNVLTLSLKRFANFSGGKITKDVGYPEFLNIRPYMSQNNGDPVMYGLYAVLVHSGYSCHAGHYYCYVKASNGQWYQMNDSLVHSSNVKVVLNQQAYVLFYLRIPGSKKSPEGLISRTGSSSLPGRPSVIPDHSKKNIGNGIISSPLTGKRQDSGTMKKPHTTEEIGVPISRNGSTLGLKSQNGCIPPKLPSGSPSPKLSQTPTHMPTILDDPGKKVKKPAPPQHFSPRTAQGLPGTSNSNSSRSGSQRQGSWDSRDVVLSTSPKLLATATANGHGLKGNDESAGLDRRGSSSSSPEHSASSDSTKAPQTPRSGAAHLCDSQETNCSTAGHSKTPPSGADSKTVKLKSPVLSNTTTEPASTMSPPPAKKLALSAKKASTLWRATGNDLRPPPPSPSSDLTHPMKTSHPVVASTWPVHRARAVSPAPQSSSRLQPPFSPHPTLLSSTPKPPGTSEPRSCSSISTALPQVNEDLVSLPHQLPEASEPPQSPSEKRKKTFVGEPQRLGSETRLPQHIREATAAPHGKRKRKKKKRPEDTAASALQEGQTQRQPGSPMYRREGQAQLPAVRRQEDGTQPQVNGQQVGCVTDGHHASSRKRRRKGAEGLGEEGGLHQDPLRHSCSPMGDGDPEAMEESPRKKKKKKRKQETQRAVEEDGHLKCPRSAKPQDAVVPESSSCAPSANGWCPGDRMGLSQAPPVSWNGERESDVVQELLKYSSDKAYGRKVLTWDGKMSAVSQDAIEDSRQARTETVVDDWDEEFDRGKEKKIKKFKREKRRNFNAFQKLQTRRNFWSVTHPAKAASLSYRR
Outline: as §1

[3] = molecular target: T2, USP38 (UniProt Q8NB14)
T2 sequence (whole entry): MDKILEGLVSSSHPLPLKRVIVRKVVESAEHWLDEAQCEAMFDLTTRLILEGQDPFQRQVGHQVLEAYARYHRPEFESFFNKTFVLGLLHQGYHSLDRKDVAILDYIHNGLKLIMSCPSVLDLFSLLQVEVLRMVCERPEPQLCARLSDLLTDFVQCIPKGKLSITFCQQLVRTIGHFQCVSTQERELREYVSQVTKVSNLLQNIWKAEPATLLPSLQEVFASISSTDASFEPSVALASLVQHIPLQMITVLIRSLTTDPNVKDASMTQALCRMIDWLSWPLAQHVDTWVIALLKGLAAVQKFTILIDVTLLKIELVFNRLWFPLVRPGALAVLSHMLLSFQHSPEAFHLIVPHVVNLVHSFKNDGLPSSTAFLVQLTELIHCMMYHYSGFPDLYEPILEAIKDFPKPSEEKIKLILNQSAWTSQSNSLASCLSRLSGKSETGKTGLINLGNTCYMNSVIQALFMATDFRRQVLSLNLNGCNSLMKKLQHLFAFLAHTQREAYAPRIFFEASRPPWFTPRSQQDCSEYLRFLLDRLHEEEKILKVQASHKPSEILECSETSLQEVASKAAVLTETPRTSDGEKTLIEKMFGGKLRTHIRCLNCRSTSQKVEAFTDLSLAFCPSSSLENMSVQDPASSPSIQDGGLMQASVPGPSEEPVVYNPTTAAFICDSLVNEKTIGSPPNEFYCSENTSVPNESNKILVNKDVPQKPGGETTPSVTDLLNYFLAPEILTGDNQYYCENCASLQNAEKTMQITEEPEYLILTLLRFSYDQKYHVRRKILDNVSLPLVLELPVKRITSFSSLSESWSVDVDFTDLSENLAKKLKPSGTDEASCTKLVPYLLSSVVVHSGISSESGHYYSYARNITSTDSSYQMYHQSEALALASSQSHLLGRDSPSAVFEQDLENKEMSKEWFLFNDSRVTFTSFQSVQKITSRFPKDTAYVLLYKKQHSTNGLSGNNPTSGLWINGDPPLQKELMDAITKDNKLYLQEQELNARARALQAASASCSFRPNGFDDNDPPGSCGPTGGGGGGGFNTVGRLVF
Outline: as §1

[4] = molecular target: T3, USP39 (UniProt Q53GS9)
T3 sequence (whole entry): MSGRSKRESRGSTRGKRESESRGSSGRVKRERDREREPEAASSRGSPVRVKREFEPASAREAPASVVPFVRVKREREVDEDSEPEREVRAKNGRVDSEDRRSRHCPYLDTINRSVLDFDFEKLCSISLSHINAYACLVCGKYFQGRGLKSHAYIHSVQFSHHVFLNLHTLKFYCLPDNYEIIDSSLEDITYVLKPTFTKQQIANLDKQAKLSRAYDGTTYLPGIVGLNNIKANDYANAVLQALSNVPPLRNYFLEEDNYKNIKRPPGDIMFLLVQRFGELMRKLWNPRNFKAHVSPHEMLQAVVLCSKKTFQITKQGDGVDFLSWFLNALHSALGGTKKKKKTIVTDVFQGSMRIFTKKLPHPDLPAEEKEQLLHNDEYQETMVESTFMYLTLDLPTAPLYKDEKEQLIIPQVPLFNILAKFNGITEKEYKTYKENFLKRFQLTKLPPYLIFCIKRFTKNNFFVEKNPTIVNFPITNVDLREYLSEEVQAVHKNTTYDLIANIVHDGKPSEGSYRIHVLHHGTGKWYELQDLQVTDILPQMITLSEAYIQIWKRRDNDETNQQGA
Outline: as §1

[5] = molecular target: T4, USP4 (UniProt Q13107)
T4 sequence (whole entry): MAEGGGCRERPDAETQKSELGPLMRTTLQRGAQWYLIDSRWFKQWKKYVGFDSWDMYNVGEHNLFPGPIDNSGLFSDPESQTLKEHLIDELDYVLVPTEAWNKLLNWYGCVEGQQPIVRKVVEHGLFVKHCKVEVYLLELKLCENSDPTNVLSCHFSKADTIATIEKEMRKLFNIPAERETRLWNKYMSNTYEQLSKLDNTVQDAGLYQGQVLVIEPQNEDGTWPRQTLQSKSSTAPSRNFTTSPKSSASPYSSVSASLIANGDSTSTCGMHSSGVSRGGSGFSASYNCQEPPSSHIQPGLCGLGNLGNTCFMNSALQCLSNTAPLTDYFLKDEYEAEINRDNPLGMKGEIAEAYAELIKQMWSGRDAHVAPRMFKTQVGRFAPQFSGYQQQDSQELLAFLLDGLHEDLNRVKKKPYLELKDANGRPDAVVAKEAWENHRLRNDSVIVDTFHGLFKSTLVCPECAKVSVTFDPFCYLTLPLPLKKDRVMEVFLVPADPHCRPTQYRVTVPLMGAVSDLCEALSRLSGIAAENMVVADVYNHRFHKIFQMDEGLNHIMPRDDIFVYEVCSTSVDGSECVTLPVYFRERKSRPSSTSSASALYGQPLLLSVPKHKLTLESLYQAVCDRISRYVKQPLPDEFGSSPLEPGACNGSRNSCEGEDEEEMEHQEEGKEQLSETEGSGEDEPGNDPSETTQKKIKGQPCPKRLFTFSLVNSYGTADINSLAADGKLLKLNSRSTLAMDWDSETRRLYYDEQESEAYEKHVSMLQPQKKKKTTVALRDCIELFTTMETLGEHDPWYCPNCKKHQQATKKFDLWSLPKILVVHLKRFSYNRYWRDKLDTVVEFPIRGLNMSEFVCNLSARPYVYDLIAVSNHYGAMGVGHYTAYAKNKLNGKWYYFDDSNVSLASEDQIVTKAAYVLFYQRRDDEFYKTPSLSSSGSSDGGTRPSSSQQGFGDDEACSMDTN
Outline: as §1

Measured: log2 ratio of Biotin-Ahx-Ub-VS probe labelling

Sequence of USP34 (Q70CQ2 whole entry, the tested form may be a part): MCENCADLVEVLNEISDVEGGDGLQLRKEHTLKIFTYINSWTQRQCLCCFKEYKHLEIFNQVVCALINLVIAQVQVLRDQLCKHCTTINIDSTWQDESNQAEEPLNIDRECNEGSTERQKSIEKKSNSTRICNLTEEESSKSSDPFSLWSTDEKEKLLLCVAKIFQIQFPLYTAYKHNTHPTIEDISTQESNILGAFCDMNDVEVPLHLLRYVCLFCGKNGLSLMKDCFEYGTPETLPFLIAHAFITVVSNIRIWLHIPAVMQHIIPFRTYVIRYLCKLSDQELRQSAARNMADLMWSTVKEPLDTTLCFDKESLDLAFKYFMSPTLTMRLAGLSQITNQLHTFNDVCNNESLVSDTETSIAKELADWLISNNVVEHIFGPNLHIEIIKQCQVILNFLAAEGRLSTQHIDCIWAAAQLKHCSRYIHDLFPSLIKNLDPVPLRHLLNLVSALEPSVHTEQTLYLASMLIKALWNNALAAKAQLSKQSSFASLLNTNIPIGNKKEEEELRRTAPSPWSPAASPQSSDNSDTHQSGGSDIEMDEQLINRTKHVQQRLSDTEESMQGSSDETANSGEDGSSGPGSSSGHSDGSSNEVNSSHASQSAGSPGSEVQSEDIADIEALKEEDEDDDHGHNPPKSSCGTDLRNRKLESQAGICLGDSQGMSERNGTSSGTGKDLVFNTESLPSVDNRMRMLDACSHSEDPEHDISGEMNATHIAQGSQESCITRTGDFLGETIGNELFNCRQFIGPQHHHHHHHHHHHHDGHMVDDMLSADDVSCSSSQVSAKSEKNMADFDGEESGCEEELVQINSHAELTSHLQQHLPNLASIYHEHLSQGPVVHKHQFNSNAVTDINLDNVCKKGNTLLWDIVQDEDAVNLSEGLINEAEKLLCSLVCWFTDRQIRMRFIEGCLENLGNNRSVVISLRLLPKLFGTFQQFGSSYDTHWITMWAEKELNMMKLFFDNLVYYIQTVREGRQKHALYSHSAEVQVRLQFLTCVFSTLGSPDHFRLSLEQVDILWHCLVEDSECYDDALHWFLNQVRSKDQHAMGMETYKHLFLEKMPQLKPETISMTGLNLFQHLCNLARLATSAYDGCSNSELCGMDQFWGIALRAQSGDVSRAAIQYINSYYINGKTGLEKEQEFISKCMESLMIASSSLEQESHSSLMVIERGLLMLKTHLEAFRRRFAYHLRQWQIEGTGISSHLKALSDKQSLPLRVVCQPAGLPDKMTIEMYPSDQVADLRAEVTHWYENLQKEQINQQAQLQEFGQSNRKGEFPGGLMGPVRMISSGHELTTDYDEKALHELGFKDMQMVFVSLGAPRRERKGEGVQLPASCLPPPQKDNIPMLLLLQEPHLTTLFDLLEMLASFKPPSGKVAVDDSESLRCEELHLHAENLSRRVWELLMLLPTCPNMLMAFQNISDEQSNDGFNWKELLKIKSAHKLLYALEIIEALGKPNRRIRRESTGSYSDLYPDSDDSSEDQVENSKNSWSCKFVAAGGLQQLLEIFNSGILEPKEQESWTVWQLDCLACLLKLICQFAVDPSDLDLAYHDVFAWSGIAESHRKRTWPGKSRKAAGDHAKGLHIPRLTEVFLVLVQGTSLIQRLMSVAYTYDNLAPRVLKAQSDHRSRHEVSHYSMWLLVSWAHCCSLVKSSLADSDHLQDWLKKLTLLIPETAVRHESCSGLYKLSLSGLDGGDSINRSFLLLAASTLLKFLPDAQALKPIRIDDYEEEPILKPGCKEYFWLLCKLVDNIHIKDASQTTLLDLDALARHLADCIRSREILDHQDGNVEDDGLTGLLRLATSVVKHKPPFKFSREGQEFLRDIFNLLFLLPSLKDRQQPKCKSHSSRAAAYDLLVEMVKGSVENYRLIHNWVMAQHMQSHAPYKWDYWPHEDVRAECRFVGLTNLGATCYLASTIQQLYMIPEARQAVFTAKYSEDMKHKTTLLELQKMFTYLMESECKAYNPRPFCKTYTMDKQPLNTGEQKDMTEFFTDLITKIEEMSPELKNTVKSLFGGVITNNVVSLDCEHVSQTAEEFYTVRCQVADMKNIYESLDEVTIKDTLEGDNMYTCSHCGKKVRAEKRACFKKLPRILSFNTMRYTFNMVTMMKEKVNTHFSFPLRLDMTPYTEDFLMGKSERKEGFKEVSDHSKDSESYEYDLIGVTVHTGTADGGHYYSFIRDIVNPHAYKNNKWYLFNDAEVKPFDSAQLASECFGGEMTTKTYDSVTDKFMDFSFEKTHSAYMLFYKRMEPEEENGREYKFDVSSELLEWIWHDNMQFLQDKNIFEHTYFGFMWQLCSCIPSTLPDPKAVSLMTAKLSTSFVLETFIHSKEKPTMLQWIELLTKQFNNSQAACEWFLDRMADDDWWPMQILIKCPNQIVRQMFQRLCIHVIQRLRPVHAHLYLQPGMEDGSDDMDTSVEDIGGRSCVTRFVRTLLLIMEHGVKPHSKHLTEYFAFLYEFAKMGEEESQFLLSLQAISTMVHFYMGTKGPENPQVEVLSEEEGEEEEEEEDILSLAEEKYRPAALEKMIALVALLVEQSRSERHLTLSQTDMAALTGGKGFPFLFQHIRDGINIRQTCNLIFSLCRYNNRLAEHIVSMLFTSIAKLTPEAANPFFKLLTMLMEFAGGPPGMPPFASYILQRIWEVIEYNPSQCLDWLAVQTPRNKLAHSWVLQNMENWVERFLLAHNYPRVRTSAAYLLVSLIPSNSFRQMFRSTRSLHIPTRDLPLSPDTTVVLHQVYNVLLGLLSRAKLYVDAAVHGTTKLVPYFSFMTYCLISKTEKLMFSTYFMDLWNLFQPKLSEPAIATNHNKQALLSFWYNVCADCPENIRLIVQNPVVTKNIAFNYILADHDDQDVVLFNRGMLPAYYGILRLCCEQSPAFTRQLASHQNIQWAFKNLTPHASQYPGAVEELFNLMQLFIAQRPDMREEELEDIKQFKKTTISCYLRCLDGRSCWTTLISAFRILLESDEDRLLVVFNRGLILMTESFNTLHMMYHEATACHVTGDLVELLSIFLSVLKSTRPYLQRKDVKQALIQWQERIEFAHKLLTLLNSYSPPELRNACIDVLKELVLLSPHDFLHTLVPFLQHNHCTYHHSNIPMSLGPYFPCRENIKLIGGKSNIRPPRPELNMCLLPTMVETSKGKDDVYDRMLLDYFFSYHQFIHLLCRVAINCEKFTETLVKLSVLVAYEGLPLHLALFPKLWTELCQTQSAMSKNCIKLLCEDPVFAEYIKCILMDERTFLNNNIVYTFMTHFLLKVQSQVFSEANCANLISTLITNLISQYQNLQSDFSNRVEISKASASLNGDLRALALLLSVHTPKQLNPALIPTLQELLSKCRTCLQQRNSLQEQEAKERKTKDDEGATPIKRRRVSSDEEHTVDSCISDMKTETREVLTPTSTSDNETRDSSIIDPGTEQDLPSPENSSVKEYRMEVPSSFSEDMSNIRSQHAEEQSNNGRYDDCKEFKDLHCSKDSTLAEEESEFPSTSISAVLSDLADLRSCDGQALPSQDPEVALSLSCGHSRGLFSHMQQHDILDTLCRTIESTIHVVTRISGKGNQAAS

CC(NC(=O)CCl)c1cccc2ccccc12 (stereo not given)
inactive: [1] -0.0995 | [2] -0.062 | [3] 0.0489 | [4] 0.171 | [5] -0.154
